Results on twelve molecules are retold here after ChEMBL document CHEMBL3988442, “University of Dundee, Small-Polar-MMV Screening Library” (2021).

What all share (design): scale not given: direction of the effect not stated beside the values
Experiment [1] has as its target Protein translocase subunit SecA (Escherichia coli (strain K12)) (UniProt P10408). The experiment can be described thus: Assay to Identify E. coli SecA ATPase Inhibitors. The experiment is classed as functional. The settings on record: 30 µM.
The target of experiment [2] is T1, Ubiquitin-activating enzyme e1, putative (Leishmania donovani (strain BPK282A1)) (UniProt E9BSI1).
T1 sequence (whole entry): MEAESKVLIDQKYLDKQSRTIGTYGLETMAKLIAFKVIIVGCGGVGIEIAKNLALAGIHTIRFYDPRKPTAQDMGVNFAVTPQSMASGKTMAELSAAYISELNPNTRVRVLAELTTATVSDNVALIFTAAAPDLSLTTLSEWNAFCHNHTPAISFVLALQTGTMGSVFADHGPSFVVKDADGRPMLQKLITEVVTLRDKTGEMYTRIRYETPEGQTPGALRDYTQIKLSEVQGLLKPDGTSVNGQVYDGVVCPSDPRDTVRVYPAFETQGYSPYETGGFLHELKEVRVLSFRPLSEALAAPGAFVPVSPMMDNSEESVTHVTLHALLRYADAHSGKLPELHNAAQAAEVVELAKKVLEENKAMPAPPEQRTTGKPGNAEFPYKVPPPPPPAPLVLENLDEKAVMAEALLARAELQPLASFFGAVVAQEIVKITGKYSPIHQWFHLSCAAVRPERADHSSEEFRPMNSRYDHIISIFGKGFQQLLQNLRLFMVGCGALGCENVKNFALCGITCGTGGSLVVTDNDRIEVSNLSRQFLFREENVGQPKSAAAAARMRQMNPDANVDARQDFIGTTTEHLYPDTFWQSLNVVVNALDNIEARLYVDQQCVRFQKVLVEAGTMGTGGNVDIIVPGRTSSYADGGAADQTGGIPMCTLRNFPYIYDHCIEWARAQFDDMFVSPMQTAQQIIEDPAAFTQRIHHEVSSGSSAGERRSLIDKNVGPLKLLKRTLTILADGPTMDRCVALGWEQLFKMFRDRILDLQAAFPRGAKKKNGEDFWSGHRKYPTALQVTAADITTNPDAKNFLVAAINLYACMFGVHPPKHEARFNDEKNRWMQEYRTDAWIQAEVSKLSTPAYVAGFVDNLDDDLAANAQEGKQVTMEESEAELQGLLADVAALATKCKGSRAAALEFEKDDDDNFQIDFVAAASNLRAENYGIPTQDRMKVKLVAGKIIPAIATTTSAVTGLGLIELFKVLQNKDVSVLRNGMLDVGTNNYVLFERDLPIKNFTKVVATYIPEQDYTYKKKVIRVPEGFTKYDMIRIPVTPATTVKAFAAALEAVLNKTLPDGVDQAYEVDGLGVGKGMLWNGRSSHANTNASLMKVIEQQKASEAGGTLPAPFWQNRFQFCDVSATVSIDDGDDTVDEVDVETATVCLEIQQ
The experiment can be described thus: Leishmania donovani Ubiquitin Activating Enzyme (LdE1). The experiment is classed as functional. The settings on record: 30 µM.

Experiment [3] addresses Sialic acid-binding Ig-like lectin 9 (Homo sapiens) (UniProt Q9Y336). The experiment can be described thus: Hs-Siglec9 ALPHAscreen SOP 20170721. The settings on record: 10 µM. A general note: Alpha assays give light when donor and acceptor beads are brought close together.
In another experiment the test system is Trypanosoma cruzi. The experiment can be described thus: Trypanosoma cruzi phosphomannomutase and mannose-1-phosphate guanylyltransferase assay. It counts as functional. As to conditions: 10 µM.
Experiment [4] deals with T2, Arginase-2, mitochondrial (Homo sapiens) (UniProt P78540).
T2 sequence (whole entry): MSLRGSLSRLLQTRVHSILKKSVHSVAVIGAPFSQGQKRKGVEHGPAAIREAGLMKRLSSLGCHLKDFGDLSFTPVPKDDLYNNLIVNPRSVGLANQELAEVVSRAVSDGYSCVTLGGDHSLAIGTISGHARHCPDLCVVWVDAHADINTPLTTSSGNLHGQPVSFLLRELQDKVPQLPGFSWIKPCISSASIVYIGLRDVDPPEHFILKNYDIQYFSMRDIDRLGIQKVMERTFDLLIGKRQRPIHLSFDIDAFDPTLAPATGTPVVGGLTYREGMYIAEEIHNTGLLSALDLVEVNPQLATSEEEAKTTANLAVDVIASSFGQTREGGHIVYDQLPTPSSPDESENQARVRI
The experiment can be described thus: in vitro enzyme assay to detect the production of urea directly proportional to the activity of Arginase II. Also: in the data most compounds retested in dose-response had high values. It counts as functional. As to conditions: 33.3 µM.

Experiment [5] has as its target T3, Proteasome subunit beta (Trypanosoma cruzi) (UniProt O96673).
T3 sequence (whole entry): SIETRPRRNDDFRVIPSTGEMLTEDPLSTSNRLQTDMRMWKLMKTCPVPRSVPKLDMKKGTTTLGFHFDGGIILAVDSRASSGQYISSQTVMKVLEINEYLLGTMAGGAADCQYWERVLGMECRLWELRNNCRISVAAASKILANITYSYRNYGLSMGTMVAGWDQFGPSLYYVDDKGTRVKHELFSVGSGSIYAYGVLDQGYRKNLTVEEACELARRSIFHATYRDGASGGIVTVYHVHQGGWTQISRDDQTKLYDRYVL
Briefly: Trypanosoma cruzi proteasome chymotrypsin-like activity (TcProtChymo) assay. Also: in the data most compounds retested in dose-response had high values. As to conditions: 9.37 µM. It counts as functional.

Another experiment is filed under the species Homo sapiens. The experiment can be described thus: To identify inhibition of the IFN signalling (Jak-Stat) pathway via expression of an eGFP reporter gene under the control of an IFN-stimulated response element (ISRE) containing MxA promoter. The experiment is classed as functional. The settings on record: 30 µM.
Experiment [6] addresses T4, Tyrosyl-tRNA synthetase, putative (Trypanosoma cruzi (strain CL Brener)) (UniProt Q4DSP6).
T4 sequence (whole entry): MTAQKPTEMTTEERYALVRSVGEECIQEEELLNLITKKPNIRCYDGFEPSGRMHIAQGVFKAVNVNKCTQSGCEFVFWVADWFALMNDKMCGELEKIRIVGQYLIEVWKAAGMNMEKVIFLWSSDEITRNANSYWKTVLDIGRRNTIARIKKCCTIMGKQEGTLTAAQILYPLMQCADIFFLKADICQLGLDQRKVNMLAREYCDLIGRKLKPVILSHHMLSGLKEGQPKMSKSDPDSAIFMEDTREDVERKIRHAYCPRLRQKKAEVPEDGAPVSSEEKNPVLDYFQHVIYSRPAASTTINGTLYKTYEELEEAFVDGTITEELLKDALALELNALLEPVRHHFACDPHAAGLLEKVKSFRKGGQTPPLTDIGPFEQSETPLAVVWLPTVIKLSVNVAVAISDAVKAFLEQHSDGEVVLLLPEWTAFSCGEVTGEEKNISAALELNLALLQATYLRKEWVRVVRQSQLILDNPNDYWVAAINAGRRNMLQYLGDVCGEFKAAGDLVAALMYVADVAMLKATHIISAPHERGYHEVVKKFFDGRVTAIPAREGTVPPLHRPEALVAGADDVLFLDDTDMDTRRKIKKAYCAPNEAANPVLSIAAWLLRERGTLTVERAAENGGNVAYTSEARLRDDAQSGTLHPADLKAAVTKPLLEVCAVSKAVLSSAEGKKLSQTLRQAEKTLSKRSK
The experiment can be described thus: Trypanosoma cruzi tyrosyl tRNA synthetase (TcYRS) _High Tyrosine SOP. Also: in the data most compounds retested in dose-response had high values. As to conditions: 30 µM. The experiment is classed as functional.

For experiment [7], the target named is T4, Tyrosyl-tRNA synthetase, putative (Trypanosoma cruzi (strain CL Brener)). Briefly: Trypanosoma cruzi tyrosyl tRNA synthetase (TcYRS) SOP. The experiment is classed as functional. The settings on record: 30 µM.
Experiment [8] has as its target Chromo domain-containing protein 1 (Saccharomyces cerevisiae (strain ATCC 204508 / S288c) (Baker's yeast)) (UniProt P32657). Briefly: ScCHD-1 Enzyme Inhibition Assay. Also: in the data most compounds retested in dose-response had high values. As to conditions: 30 µM. The experiment is classed as functional.

Molecules are shown by their SMILES. For part of these data: Entries with a potency or affinity are not part of this list.

Chain of Chromo domain-containing protein 1 (Saccharomyces cerevisiae (strain ATCC 204508 / S288c) (Baker's yeast)) (P32657 whole entry, the tested form may be a part): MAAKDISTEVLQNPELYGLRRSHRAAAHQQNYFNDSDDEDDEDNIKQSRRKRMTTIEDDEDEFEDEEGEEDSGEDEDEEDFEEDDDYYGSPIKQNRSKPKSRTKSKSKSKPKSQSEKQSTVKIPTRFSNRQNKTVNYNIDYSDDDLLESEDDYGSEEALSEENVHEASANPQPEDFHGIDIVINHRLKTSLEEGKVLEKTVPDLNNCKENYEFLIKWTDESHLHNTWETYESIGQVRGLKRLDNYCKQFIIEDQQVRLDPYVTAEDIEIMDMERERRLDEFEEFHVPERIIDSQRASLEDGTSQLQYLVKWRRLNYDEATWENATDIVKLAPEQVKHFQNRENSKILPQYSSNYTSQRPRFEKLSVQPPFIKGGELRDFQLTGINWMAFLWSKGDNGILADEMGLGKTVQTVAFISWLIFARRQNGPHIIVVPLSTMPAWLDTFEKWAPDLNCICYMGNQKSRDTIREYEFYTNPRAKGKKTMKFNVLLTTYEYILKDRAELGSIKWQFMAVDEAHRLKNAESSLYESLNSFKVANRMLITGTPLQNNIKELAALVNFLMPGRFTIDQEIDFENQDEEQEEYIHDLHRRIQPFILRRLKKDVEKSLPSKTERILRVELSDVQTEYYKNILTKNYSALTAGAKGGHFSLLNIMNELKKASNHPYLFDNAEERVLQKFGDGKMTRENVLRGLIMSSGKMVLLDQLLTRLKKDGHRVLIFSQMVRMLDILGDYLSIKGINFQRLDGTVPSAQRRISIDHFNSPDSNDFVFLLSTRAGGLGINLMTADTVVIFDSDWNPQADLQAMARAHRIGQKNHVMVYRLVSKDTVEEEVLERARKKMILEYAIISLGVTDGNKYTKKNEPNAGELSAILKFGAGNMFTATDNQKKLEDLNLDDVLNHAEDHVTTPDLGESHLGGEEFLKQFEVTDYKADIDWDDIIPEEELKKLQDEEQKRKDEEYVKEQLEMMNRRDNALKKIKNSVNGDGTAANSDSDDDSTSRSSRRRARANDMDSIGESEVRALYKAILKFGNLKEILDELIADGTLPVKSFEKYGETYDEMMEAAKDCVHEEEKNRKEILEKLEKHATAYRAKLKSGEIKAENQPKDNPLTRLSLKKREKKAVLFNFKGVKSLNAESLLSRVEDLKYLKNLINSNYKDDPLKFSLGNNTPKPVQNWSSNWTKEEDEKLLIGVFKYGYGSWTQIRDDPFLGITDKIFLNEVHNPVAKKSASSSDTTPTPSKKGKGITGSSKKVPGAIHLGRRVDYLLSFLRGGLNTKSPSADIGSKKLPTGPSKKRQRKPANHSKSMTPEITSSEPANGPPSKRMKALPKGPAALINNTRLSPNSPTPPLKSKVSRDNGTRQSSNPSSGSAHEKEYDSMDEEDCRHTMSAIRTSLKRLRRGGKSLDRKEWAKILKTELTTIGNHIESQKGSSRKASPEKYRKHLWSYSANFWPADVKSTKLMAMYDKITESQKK
Chain of Sialic acid-binding Ig-like lectin 9 (Homo sapiens) (Q9Y336 whole entry): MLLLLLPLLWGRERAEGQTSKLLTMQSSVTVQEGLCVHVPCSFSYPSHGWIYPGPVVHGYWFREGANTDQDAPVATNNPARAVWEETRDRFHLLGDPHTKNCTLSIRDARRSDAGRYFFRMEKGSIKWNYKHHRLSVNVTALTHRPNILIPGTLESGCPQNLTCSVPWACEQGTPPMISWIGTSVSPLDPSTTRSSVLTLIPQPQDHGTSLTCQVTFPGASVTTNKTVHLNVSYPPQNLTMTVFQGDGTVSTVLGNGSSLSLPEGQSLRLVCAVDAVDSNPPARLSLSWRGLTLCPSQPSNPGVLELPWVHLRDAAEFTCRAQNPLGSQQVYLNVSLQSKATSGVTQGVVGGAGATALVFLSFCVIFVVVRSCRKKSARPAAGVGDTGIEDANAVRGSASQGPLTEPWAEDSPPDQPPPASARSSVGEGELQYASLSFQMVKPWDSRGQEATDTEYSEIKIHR
Chain of Protein translocase subunit SecA (Escherichia coli (strain K12)) (P10408 whole entry): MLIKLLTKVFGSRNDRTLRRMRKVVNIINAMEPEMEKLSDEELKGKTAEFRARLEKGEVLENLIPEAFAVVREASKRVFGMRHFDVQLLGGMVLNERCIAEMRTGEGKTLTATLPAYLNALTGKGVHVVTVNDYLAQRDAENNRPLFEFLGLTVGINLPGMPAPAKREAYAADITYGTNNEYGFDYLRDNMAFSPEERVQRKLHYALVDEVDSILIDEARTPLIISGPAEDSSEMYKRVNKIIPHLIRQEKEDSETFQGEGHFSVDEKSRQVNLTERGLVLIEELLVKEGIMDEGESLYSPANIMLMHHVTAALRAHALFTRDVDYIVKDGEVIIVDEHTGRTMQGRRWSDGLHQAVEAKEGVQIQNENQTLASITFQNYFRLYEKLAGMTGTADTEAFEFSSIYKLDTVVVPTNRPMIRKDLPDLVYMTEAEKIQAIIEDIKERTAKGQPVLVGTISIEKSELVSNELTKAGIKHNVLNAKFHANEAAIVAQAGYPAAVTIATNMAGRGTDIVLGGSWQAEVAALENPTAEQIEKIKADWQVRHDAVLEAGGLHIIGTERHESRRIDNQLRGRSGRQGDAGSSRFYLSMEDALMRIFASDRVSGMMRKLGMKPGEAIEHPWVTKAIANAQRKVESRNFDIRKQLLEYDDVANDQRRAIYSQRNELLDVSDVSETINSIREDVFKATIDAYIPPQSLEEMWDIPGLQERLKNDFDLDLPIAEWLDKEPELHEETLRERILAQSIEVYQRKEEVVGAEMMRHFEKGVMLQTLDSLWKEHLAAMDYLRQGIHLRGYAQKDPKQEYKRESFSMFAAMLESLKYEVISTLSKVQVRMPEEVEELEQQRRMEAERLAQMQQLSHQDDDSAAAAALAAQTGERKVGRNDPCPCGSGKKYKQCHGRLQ

Regarding `O=C(Nc1nnc(C2CC2)s1)NC1CCN(Cc2ccccc2)C1` (stereo not given), the Percent Effect in experiment [1] is -5.17%; in [2], 12.8%; in [3], -8.9%; in the experiment on Trypanosoma cruzi it was -2.35%; in [4], 0.82%; in [5], 4.01%. Also, the Percent Effect in the experiment listed under Homo sapiens was 43.6%; in [6] it was 0.478%; in experiment [7], 10.8%; in [8], -0.956%.
With `COc1ccccc1OCC(=O)NS(=O)(=O)c1ccc(C)s1`, the Percent Effect is -1.64% in [1]; 5.2% in experiment [2]; 0.674% in experiment [3]; -0.746% with Trypanosoma cruzi; 7.58% in experiment [4]; 6.49% in experiment [5]. Further, the Percent Effect is 5.05% in the experiment filed under Homo sapiens, 0.98% in experiment [6], 16.5% in experiment [7] and -3.45% in experiment [8].
With `COCCC(=O)N1C[C@H]2CN(Cc3cccc(C)n3)C(=O)[C@H]2C1`, the Percent Effect is -1.95% in [1]; 3.9% in [2]; -4.82% in experiment [3]; -0.563% in the experiment with Trypanosoma cruzi; 2.74% in experiment [4]; 0.0858% in experiment [5]. The Percent Effect in the experiment listed under Homo sapiens is -13.5%; in [6], 7.73%; in experiment [7] it was 7.5%; in experiment [8], -4.73%.
On to `O=C(c1cc2cc(F)ccc2[nH]1)N1CCC(Nc2cccnn2)CC1`, for which the Percent Effect in experiment [1] was -5.68%; in [2], 7.79%; in [3], -3.05%; in the experiment with Trypanosoma cruzi it was -8.21%; in experiment [4], -12.9%; in [5], 10.7%. Moreover, the Percent Effect in the experiment listed under Homo sapiens is 14%; in experiment [6], 0.98%; in [7] it was -2.35%; in [8] it was -5.32%.
As for `Cc1ccccc1-c1cc(C(=O)NCCN2CCCS2(=O)=O)[nH]n1`, the Percent Effect is -1.9% in experiment [1]; 12.8% in [2]; -10.8% in [3]; 9.3% with Trypanosoma cruzi; -2.05% in [4]; 5.72% in experiment [5]. The Percent Effect is 4.69% in the experiment listed under Homo sapiens, 5.26% in [6], 20.5% in experiment [7] and -1.78% in experiment [8].
In the case of `Cc1noc(C)c1CN(C)CCC(=O)N1CCc2sccc2C1`, the Percent Effect in experiment [1] was -4.9%; in experiment [2] it was 0%; in [3], 7.48%; in the experiment on Trypanosoma cruzi, -1%; in experiment [4] it was 0.444%; in [5], 8.74%. In addition, the Percent Effect in the experiment listed under Homo sapiens is 17.8%; in experiment [6], 4.74%; in experiment [7], 5.13%; in experiment [8], -7.86%.
In the case of `Cc1c(O)oc(-c2ccc(Br)cc2)nc1=O`, the Percent Effect is -4.74% in experiment [1]; -73.3% in experiment [2]; -12.4% in experiment [3]; 2.96% in the experiment with Trypanosoma cruzi; -4.87% in experiment [4]; 12.6% in experiment [5]. The Percent Effect in the experiment listed under Homo sapiens was 12.7%; in experiment [6], 3.17%; in experiment [7] it was 15%; in experiment [8], -18.8%.
With `Cc1cc(CNc2cc(Cl)ccc2OCCS(C)(=O)=O)no1`, the Percent Effect is -0.942% in experiment [1]; 5.13% in experiment [2]; -13.6% in [3]; 7.42% with Trypanosoma cruzi; -1.23% in experiment [4]; -4.01% in experiment [5]. Moreover, the Percent Effect in the experiment listed under Homo sapiens is -4.69%; in experiment [6] it was 2.39%; in experiment [7] it was 10.8%; in experiment [8] it was 0.127%.
Consider `Cc1cc(CN2CCCC2Cn2cncn2)no1` (stereo not given), for which the Percent Effect in experiment [1] was -4.42%; in experiment [2], 17.9%; in experiment [3] it was -10.5%; in the experiment on Trypanosoma cruzi, 11.9%; in experiment [4] it was -2.05%; in experiment [5], 17%. In addition, the Percent Effect is 0.869% in the experiment filed under Homo sapiens, 3.35% in experiment [6], 20.5% in experiment [7] and -10.5% in experiment [8].
For `Cc1ccc(-c2cc(CN3CCCC(Cn4cncn4)C3)on2)cc1` (stereo not given), the Percent Effect in experiment [1] was -6.67%; in experiment [2], 7.79%; in [3] it was -2.07%; with Trypanosoma cruzi it was -1.68%; in experiment [4], 1.84%; in experiment [5], 4.39%. Further, the Percent Effect was 28% in the experiment filed under Homo sapiens, 0% in experiment [6], 4.71% in [7] and -3.73% in experiment [8].
Regarding `Cc1cc(C)c(OCC(=O)NS(=O)(=O)c2c(C)noc2C)c(C)c1`, the Percent Effect is -3.67% in experiment [1]; -2.56% in experiment [2]; -14.2% in experiment [3]; 5.54% in the experiment with Trypanosoma cruzi; 1.23% in experiment [4]; 1.11% in experiment [5]. The Percent Effect in the experiment filed under Homo sapiens came to 7.01%; in experiment [6], 1.44%; in [7], 10.8%; in experiment [8], 1.12%.
Regarding `Cn1cc(CC(=O)N2CCC(Nc3cccnn3)CC2)c2ccccc21`, the Percent Effect in experiment [1] is -3.59%; in experiment [2], 18.2%; in [3], 3.22%; in the experiment on Trypanosoma cruzi, 3.73%; in experiment [4], -7.99%; in experiment [5] it was 5.96%. The Percent Effect in the experiment filed under Homo sapiens is 4.59%; in experiment [6] it was 7.84%; in [7], 32.9%; in experiment [8], -10.9%.
